Results filed as inconclusive are left out. Activity calls are given as the source filed them. The call rests on the fitted dose curve; in most records, active means well fitted inhibition curve with a large enough effect; inconclusive means small, poorly fitted or top-dose-only effect; inactive means flat fitted curve, though single readings scatter.
Legend:
CRL-7250 = normal cell line; assay: Cytotoxic Profiling of Annotated Libraries Using Quantitative High-Throughput Screening (AID 1296008); conditions: Five cell lines viability, CellTiter-Glo ATP luminescence, 48-72 h; max response: stronger effect = lower value; on max response: on the % scale 0 is the no-effect control and ±100 the full control effect
How it was run: (§1)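 Cytotoxicity was measured as CellTiter-Glo ATP luminescence, read after 10 min at room temperature. Compound treatment of the cells lasted 48 or 72 hr at 37 degrees Celsius in a qHTS format.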

HEK293 = assay: as above; conditions: Five cell lines viability, CellTiter-Glo ATP luminescence, 48-72 h; max response: stronger effect = lower value
How it was run: as §1

HaCat = assay: as above; conditions: Five cell lines viability, CellTiter-Glo ATP luminescence, 48-72 h; max response: stronger effect = lower value
How it was run: as §1

KB-3-1 = assay: as above; conditions: Five cell lines viability, CellTiter-Glo ATP luminescence, 48-72 h; max response: stronger effect = lower value
How it was run: as §1

NIH3T3 = assay: as above; conditions: Five cell lines viability, CellTiter-Glo ATP luminescence, 48-72 h; max response: stronger effect = lower value
How it was run: as §1

HEK293T = assay: qHTS assay to identify novel small-molecules to repurpose for Merkel cell carcinoma treatment (AID 1296009); conditions: MCC and control cell lines, CellTiter-Glo viability, 72 h; series mostly up to 44.8 µM
How it was run: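 After compound transfer in DMSO, plates were kept 72 hr at 37 degree celsius. Luminescent ATP signal from CellTiter-Glo served as viability measure, normalized against DMSO and no-cell controls.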
Further: nearly all actives have a fitted effect of over 60% in size.

C[C@@H]1O[C@@H](O[C@H]2[C@H](OC(=O)C34CCC(C)(C)CC3C3=CCC5C6(C)CC(O)C(O[C@@H]7O[C@H](CO)[C@@H](O)[C@H](O)[C@H]7O)C(C)(C(=O)O)C6CCC5(C)C3(CO)CC4)O[C@H](C)[C@H](O)[C@@H]2O)[C@H](O)[C@H](O)[C@H]1O[C@@H]1OC[C@@H](O)[C@H](O)[C@H]1O (some centres not stated)
inactive: max response (CRL-7250) -4.64% | outcome (HEK293) | max response (HaCat) 3.66% | outcome (KB-3-1) | max response (NIH3T3) 2.3% | outcome (HEK293T) inactive [at 9.27 µM]

C=C1C2=CC(O)C(C)C1(C)CC/C(C)=C/CCC1(C)OC1C2=O (configuration not stated)
inactive: max response (CRL-7250) -9.54% | outcome (HEK293) | max response (HaCat) 1.13% | outcome (KB-3-1) | outcome (NIH3T3) | Potency (HEK293T)

C[C@@H]1C(=O)O[C@H]2CC34[C@H]5C[C@@H](C(C)(C)C)C36[C@@H](OC(=O)[C@@H]6O)O[C@@]4(C(=O)O5)[C@]21O (some centres not stated)
inactive: max response (CRL-7250) 3.21% | outcome (HEK293) | max response (HaCat) -17.8% | max response (KB-3-1) -3.91% | max response (NIH3T3) 1.08% | Potency (HEK293T)

CCC(=O)N[C@@H]1Cc2ccccc2[C@H](c2ccccc2)C1
inactive: outcome (CRL-7250) | outcome (HEK293) | max response (HaCat) 0.895% | outcome (KB-3-1) | outcome (NIH3T3) | Potency (HEK293T)

CC1=CCC2C(C)(CO)CCCC2(CO)C1CO (configuration not stated)
inactive: outcome (CRL-7250) | outcome (HEK293) | max response (HaCat) -5.9% | outcome (KB-3-1) | outcome (NIH3T3) | Potency (HEK293T)

CNC(=O)c1ccc2cc([C@@]3(O)CCn4cncc43)ccc2c1
inactive: outcome (CRL-7250) | outcome (HEK293) | max response (HaCat) 4.91% | outcome (KB-3-1) | outcome (NIH3T3) | Potency (HEK293T)

C[C@@H](OC(=O)/C=C/c1ccc(O)cc1)C1=C[C@]2(C=C[C@@H]3C(C(=O)O)=CO[C@@H](O[C@@H]4O[C@H](CO[C@@H]5O[C@H](CO)[C@@H](O)[C@H](O)[C@H]5O)[C@@H](O)[C@H](O)[C@H]4O)[C@@H]32)OC1=O
inactive: max response (CRL-7250) 1.07% | outcome (HEK293) | max response (HaCat) 4.46% | max response (KB-3-1) 4.2% | max response (NIH3T3) 2.02% | Potency (HEK293T)

C=C1CCC2C(C)(C(=O)O)CC(O)CC2(C)C1CC/C(C)=C/C(=O)O (configuration not stated)
inactive: max response (CRL-7250) -3.85% | outcome (HEK293) | max response (HaCat) 3.69% | max response (KB-3-1) 5.42% | outcome (NIH3T3) | Potency (HEK293T)

COc1ccccc1-n1c(SCC(=O)Nc2nc3ccc(C)cc3s2)nc2c(c1=O)SCC2
inactive: max response (CRL-7250) 2.47% | outcome (HEK293) | max response (HaCat) -3.57% | max response (KB-3-1) 6.25% | max response (NIH3T3) 3.32% | Potency (HEK293T)

COc1cc(C2Oc3c(O)cc(CCCO)cc3C2CO)ccc1O[C@H]1O[C@H](C)[C@@H](O)[C@H](O)[C@@H]1O (some centres not stated)
inactive: max response (CRL-7250) 0.29% | outcome (HEK293) | max response (HaCat) 3.18% | outcome (KB-3-1) | max response (NIH3T3) -0.439% | Potency (HEK293T)

C[C@@H]1CC[C@]2(C(=O)O)CC[C@]3(C(=O)O)C(=CCC4[C@@]5(C)CC[C@H](O[C@@H]6O[C@@H](C)[C@H](O[C@@H]7O[C@H](CO)[C@@H](O)[C@H](O)[C@H]7O)[C@@H](O)[C@H]6O)C(C)(C)C5CC[C@]43C)C2[C@H]1C (some centres not stated)
inactive: max response (CRL-7250) 0.369% | outcome (HEK293) | max response (HaCat) -0.856% | outcome (KB-3-1) | outcome (NIH3T3) | Potency (HEK293T)

CCOC(=O)N1CCC(NCCNC(=O)c2ccccc2C)CC1
inactive: max response (CRL-7250) 3.66% | outcome (HEK293) | max response (HaCat) -7.3% | max response (KB-3-1) 6.5% | outcome (NIH3T3) | Potency (HEK293T)

COC(=O)CC1(O)C(=O)Nc2ccccc21 (configuration not stated)
inactive: max response (CRL-7250) 3.09% | outcome (HEK293) | max response (HaCat) -5.67% | outcome (KB-3-1) | max response (NIH3T3) 2.12% | Potency (HEK293T)

C[C@@H]1O[C@@H](O[C@H]2[C@H](OC(=O)C34CCC5(C)C(=CCC6C7(C)CC(O)C(O[C@@H]8O[C@H](C(=O)O)[C@@H](O)[C@H](O)[C@H]8O)C(C)(C(=O)O)C7CCC65C)C3CC(C)(C)CC4O)O[C@H](C)[C@@H](O)[C@@H]2O)[C@H](O)[C@@H](O[C@@H]2OC[C@](O)(CO)[C@H]2O[C@@H]2O[C@H](CO)[C@@H](O)[C@H](O)[C@H]2O)[C@H]1O (some centres not stated)
inactive: max response (CRL-7250) -4.39% | outcome (HEK293) | max response (HaCat) -8.41% | outcome (KB-3-1) | outcome (NIH3T3) | outcome (HEK293T) inactive [at 9.27 µM]

Nc1nonc1C(=Nc1ccc(F)c(Cl)c1)NO
inactive: max response (CRL-7250) -22.8% | outcome (HEK293) | max response (HaCat) -3.71% | outcome (KB-3-1) | outcome (NIH3T3) | Potency (HEK293T)

CC1=C2CC3OC3(C)CCC3OC3(C)CC2OC1=O (configuration not stated)
inactive: max response (CRL-7250) -1.41% | outcome (HEK293) | max response (HaCat) -1.36% | outcome (KB-3-1) | max response (NIH3T3) -7.4% | Potency (HEK293T)

CC1=CC(=O)OC(C)(CC(C)(O)C(=O)O)C1 (configuration not stated)
inactive: max response (CRL-7250) -4.45% | outcome (HEK293) | max response (HaCat) -5.61% | max response (KB-3-1) 6.61% | max response (NIH3T3) 0.862% | Potency (HEK293T)
